Shown are actives, neighbours in structure and some others; about 32% of the full set was active somewhere.
CYP2C19 inh: blocks human cytochrome P450 2C19 | CYP2C19 Supersomes, luciferin-H EGE luminescence, 30 min | inhibition, % at 5 µM | 96,000 compounds, 21% hits | AID 778;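 active means CYP2C19 inhibition above a set limit at 5 µM in the primary screen, cut at about 50% in these data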;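 further: plate controls were negative control wells for no effect and 2.5 mM tranylcypromine positive control for full effect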
Target sequence (P33261 whole entry, looked up): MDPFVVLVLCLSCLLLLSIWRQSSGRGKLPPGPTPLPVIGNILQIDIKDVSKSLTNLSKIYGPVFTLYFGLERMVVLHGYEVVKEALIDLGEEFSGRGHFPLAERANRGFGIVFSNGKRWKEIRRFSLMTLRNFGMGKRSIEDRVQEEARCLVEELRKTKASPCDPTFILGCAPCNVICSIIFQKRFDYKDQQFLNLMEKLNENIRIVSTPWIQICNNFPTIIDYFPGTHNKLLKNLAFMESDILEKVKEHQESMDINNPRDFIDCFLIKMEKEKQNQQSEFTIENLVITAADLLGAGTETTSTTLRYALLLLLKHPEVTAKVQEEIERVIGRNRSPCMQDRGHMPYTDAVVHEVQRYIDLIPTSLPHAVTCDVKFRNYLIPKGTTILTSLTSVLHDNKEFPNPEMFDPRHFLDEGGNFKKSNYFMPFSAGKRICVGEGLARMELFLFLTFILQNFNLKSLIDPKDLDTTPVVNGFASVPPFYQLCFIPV
CYP2C19 act: activators of human cytochrome P450 2C19. P33261. activation factor at 5 µM. recombinant CYP2C19, luciferin-H EGE luminescence; stronger effect = higher value; 0 = fully inhibited enzyme, 1 = untreated enzyme. 96,000 tested, under 10 active. AID 1025;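 active means activation factor of at least 2 at 5 µM in the primary screen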;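 further: 0 = wells with 2.5 mM tranylcypromine and 1 = vehicle-only wells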
PostGolgi yeast: growth inhibition of a yeast mutant, post-Golgi transport screen. post-Golgi transport phenotypic cell assay. inhibition, % at 10 µM. 98,000 compounds, 0.9% hits;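 further: yeast cells grown in 1536-well plates; yeast grown about 18 h at 30C before absorbance read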
CYP2C9 act: activators of human CYP2C9; P11712; recombinant CYP2C9, luciferin-H conversion, luminescence; stronger effect = higher value; factor 1 = untreated enzyme, 0 = blocked; activation factor at 5 µM; 96,000 compounds, 1.4% hits;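 active means activation factor of 2 or more for CYP2C9 at a 5 µM dose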;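 further: 0 = sulfaphenazole-blocked wells and 1 = vehicle-only wells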
CYP2C9 inhib: blocks human cytochrome P450 2C9. P11712. CYP2C9 Supersomes, luciferin-H conversion, luminescence. inhibition, % at 5 µM. 96,000 compounds, 20% hits. AID 777;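 active means blocking of liver enzyme CYP2C9 beyond about 50% at 5 µM, limit read from the data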
PostGolgi ctrl: inhibits growth of the yeast control strain. efflux-deficient yeast background strain, growth absorbance A615, 16 h. AID 738. inhibition, % at 10 µM. 98,000 compounds, 5% hits
The depositor's hits bear a star; x = no result given. Unless noted, no stated cut-off is given here; in the data, active means inhibition above about 30%; inactive means the rest.

SMILES | CYP2C19 inh | CYP2C19 act | PostGolgi yeast | CYP2C9 act | CYP2C9 inhib | PostGolgi ctrl
COC(=O)c1ccc(Oc2cc(C)nc(NCc3ccccc3)n2)cc1 | 12.8 | 0.9 | -8.3 | 0.9 | 7.1 | 5.3
COc1ccc(CC(=O)OCC(=O)Nc2ncc(Cl)cc2Cl)cc1 | 63.7* | 0.4 | -3.8 | 0.5 | 52.8* | -5.0
O=C(COC(=O)CCc1ccccc1)Nc1ncc(Cl)cc1Cl | 54.5* | 0.5 | -1.8 | 0.8 | 21.0 | -4.5
CC(CN1CCN(c2ccccc2)CC1)c1ccccc1 (stereo unspecified) | 31.4 | 0.7 | 12.2 | 0.9 | 8.4 | -3.3
C=CCn1c(SCC(=O)Nc2ccc(C(=O)OCC)cc2)nnc1-c1cccs1 | -8.5 | 1.1 | -1.3 | 0.9 | 5.4 | -2.1
CC(C(=O)N1CCN(c2ccc(Cl)cc2)CC1)c1ncc(C(F)(F)F)cc1Cl (stereo unspecified) | 52.2* | 0.5 | 2.0 | 0.7 | 28.8 | 27.7
O=C(c1ccc(Cl)cc1Cl)c1ncc(C(F)(F)F)cc1Cl | 53.0* | 0.5 | 3.3 | 0.8 | 21.6 | 13.4
CCCC(=O)Nc1nc2ccc(OC)cc2s1 | -0.4 | 1 | 3.4 | 1.1 | -5.9 | -4.0
COc1cc(NC(=O)CCN2CCN(Cc3ccccc3)CC2)cc(OC)c1 | 4.3 | 1 | -0.5 | 1 | 2.5 | 4.6
COC(=O)c1ccccc1NC(=O)CSc1nnc(-c2cccc(NC(C)=O)c2)n1C | 94.1* | 0.1 | 4.2 | 0.6 | 38.7 | 7.3
COc1ccc(OC)c(S(=O)(=O)Nc2ccc(O)c3ccccc23)c1 | 75.7* | 0.2 | x | 0.2 | 84.5* | x
O=C(NC1=NCCS1)C12CC3CC(C1)CC(C(=O)NC1=NCCS1)(C3)C2 | 38.2 | 0.6 | 6.3 | 0.9 | 5.9 | -2.2
OCCN1CCOCCN(CCO)CCOCC1 | 1.9 | 1 | -3.9 | 1 | 4.2 | 0.3
Fc1cccc(-c2cc3nc4c(c(N5CCC6(CC5)OCCO6)n3n2)CCCC4)c1 | 25.6 | 0.7 | 9.5 | 0.3 | 74.1* | 81.1*
O=C(N/N=C/C=C/c1ccccc1)c1cnccn1 | -2.0 | 1 | 5.0 | 1.1 | -8.0 | 2.9
Cc1cc(/C=N/n2cnnc2)c(C)n1-c1cc(Cl)ccc1Cl | 100.2* | 0 | -3.1 | 0.2 | 79.1* | 10.2
COc1ccc(CCNS(=O)(=O)c2ccc3c(c2)CC(C)N3C(C)=O)cc1OC (stereo unspecified) | 24.6 | 0.8 | 7.7 | 0.6 | 38.2 | 5.4
Cc1nnc(NC(=O)CSc2nnc(Cc3cccn3C)n2C)s1 | 12.3 | 0.9 | -2.7 | 1 | 0.9 | 2.4
N#Cc1cc([N+](=O)[O-])ccc1Oc1cccc(/C=N/NC(=O)c2cccc(Cl)c2)c1 | 45.6 | 0.5 | -8.8 | 0.5 | 49.3 | -1.9
C=CCn1c(SCC(=O)Nc2sc(C)c(C)c2C(=O)OCC)nnc1-c1sc(N)nc1C | 59.9* | 0.4 | 17.7 | 0.4 | 61.8* | 7.9
CCOc1ccc(OCc2ccc(C(=O)OCc3ccccn3)o2)cc1 | 50.3* | 0.5 | -4.0 | 0.4 | 55.3* | 27.4
CC(C)(C)c1cc(C(=O)NCc2ccccc2)ccn1 | x | x | -8.3 | x | x | 0.9
O=C(CSc1nc2ccccc2[nH]1)Nc1ccc(F)c(F)c1 | 56.4* | 0.4 | 27.6 | 0.3 | 65.6* | 4.7
Cc1nnc(SCC(=O)N2CC(=O)Nc3ccccc32)n1C | 4.5 | 1 | 4.4 | 1 | 0.8 | -11.9
Cn1c(=O)c2c(nc(Br)n2Cc2ccc3ccccc3c2)n(C)c1=O | 39.1 | 0.6 | 12.7 | 0.7 | 28.3 | 3.6
SMILES | CYP2C19 inh | CYP2C19 act | PostGolgi yeast | CYP2C9 act | CYP2C9 inhib | PostGolgi ctrl
Cc1ccn2cc(CNC(=O)c3ccc(Br)o3)nc2c1 | 35.1 | 0.6 | 1.2 | 0.7 | 26.0 | 1.5
COc1ccccc1-c1nc(-c2ccc(Br)o2)no1 | 27.9 | 0.7 | -14.1 | 1.3 | -27.8 | 5.5
CCOC(=O)c1c(C)[nH]c(C(=O)Cn2c(=O)oc3ccccc32)c1C | -3.4 | 1 | 2.3 | 0.9 | 9.4 | -3.5
Cc1cc(NC(=O)c2cc3nc(C4CC4)cc(C(F)(F)F)n3n2)no1 | 12.9 | 0.9 | 11.6 | 0.7 | 26.5 | 31.0*
Cc1cccn2c(=O)c3cc(C#N)c(=O)n(CC4CCCO4)c3nc12 (stereo unspecified) | 24.1 | 0.8 | -8.5 | 0.8 | 15.2 | -16.8
Cn1c(=O)[nH]c(=O)c2[nH]c(N(Cc3ccccc3)Cc3ccccc3)nc21 | -3.3 | 1 | 18.2 | 0.4 | 55.6* | -3.1
Cc1cc(C)nc(SCC(=O)N/N=C/c2cccn2-c2ccc(O)cc2)n1 | 17.4 | 0.8 | 17.1 | 0.5 | 54.7* | 1.1
Nn1c(SCC(=O)NCc2ccc3c(c2)OCO3)nnc1C1CC1 | 11.3 | 0.9 | -6.7 | 0.7 | 28.9 | 11.0

From PubChem BioAssay
